Only some compounds are listed: those with a hit (about 9% of all), similar ones and a draw of the others.
G9a inh = blocks human histone lysine methyltransferase G9a. 8.8% of 350,000 active. AID 504332. Potency, µM (highest dose often 102 µM), without a hit: top-dose activity, negative = inhibition, usual class: inhibitors. G9a H3K9 monomethylation, AlphaScreen, 2 h; note: % is set by controls: 0 for no effect and ±100 for the full control effect; nearly all actives have a fitted effect of over 75% in size
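Methyltransferase reactions run at room temperature for 2 h (20 nM enzyme, 500 nM biotin-H3K9 peptide, 20 uM SAM) after a 15 min compound preincubation; product detected by AlphaScreen beads and anti-H3K9me1 antibody.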
PLK1 PBD inh = PLK1 (human) polo-box domain binding inhibition; P53350; Plk1 PBD binding of FITC phosphopeptide, fluorescence polarization; Potency, µM, inactives show max response, negative = inhibition, most hits filed as inhibitors; 2.8% of 360,000 active; AID 720504; note: series mostly up to about 57 µM; % is set by controls: 0 for no effect and ±100 for the full control effect; nearly all actives have a fitted effect of over 65% in size
JMJD2A Tudor inh = blocks the human JMJD2A Tudor domain; O75164; AlphaScreen JMJD2A-Tudor / H3K4me3 peptide binding; Potency, µM (top dose mostly 114 µM), for the others: top-dose activity change, negative = inhibition, actives largely listed as inhibitors; 4.4% of 390,000 active; note: % is set by controls: 0 for no effect and ±100 for the full control effect; nearly all actives have a fitted effect of over 50% in size
HP1b binding inh = inhibitors of HP1-beta chromodomain binding to methylated histone tails; P83916; AlphaScreen HP1-beta / biotin-H3K9me3 peptide binding; Potency, µM (top dose mostly 114 µM), for the others: at the top dose activity change, negative = inhibition, hits mostly inhibitors; 0.56% of 390,000 active; AID 540317; note: nearly all actives have a fitted effect of over 70% in size
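HP1-beta protein (50 nM final) preincubated 30 min at room temperature with biotinylated H3(1-18)K9me3 peptide (50 nM) in PBS pH 7.4, 0.01% Tween-20, then compound added for 30 min. AlphaScreen streptavidin donor/nickel chelate acceptor beads (10 ug/mL final), 30 min dark, luminescence read.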
12-LOX inh = inhibitors of human 12S-lipoxygenase ALOX12; P18054; purified 12hLO, xylenol orange hydroperoxide absorbance; Potency, µM (highest dose often 108 µM), inactives show at the highest dose activity change, negative = inhibition, usual class: inhibitors; 1.1% of 580,000 active; AID 1671190; note: % is set by controls: 0 for no effect and ±100 for the full control effect
Target sequence (P18054 whole entry, looked up): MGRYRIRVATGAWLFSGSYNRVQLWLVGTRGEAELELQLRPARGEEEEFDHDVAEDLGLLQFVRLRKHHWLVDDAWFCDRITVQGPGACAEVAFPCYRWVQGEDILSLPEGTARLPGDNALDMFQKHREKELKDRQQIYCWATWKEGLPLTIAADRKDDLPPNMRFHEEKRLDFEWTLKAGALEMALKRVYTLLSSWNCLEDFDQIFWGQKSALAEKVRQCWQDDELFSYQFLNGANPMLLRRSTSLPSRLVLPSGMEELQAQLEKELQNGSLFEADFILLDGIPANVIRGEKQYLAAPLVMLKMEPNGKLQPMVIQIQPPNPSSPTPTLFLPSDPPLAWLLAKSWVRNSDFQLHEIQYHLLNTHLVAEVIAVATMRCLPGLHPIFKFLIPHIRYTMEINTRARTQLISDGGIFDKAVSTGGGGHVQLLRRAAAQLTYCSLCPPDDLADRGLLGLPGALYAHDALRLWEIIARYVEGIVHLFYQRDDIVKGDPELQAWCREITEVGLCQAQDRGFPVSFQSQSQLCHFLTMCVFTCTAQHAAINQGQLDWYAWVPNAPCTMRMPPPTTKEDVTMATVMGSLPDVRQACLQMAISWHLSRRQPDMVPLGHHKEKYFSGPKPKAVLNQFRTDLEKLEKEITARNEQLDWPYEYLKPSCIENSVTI
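Purified human 12hLO (150 nM final) in 25 mM Hepes, 0.01% Triton X-100, pH 7.0 was preincubated 15 min at room temperature with compound. Then 40 uM arachidonic acid was added, 30 min. Hydroperoxide was read by Fe-XO absorbance ratio 573/405 nm.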
BAZ2B block = BAZ2B (human) inhibition. 4.4% of 360,000 active. Potency, µM (highest dose often 114 µM), without a hit: top-dose activity change, negative = inhibition, usual class: inhibitors. AlphaScreen BAZ2B-H3K14Ac peptide displacement. AID 504333; note: % is set by controls: 0 for no effect and ±100 for the full control effect; nearly all actives have a fitted effect of over 60% in size
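BAZ2B (50 nM) with biotin-H3(5-23)K14Ac peptide (50 nM) in PBS pH 7.4, 0.01% Tween-20, preformed 30 min, then compound 30 min at room temperature; top concentration 110uM. AlphaScreen streptavidin donor/nickel chelate acceptor beads (10 ug/mL final), 20 min dark, signal read.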
The depositor's hits bear a star; ? = inconclusive; nt = not tested or not shown; [ ] = remark or other dose. Calls come from the whole dose curve; as a rule, active = well fitted curve in the direction sought with a large enough effect; inconclusive = small, poorly fitted or top-dose-only effect, or another doubt; inactive = no such curve, though single readings can be large; an effect the other way counts as inactive or inconclusive. Potency is the fitted concentration of half-maximal effect.

SMILES	G9a inh	PLK1 PBD inh	JMJD2A Tudor inh	HP1b binding inh	12-LOX inh	BAZ2B block
CCOc1ccc(NC2CCN(C(C)=O)CC2)cc1	50µM*	-6%	-27%	24%	-1%	0%
COC(C(=O)N/N=C(\C)CC(=O)Nc1ccc(N(C)C)cc1)c1ccccc1 (configuration not stated)	16µM*	0%	-26%	11%	19%	-21%
O=C(N/N=C/c1ccc(-c2ccccc2C(=O)O)o1)c1cccs1	8.9µM*	?	89µM*	5%	?	56µM*
COc1ccccc1-n1c(=O)c2c3c(sc2n2c(=S)[nH]nc12)CCC3	3.2µM*	-20%	14µM*	17%	?	-30%
Oc1ccc(C(=S)N2CCCCCC2)cc1	32µM*	?	-32%	-18%	-11%	-1%[57.1 µM]
CC(C)c1nc2cc(NC(=O)CNC(=O)c3ccco3)ccc2o1	nt	nt	nt	nt	-5%	nt
COc1ccc(-c2cn3ccccc3n2)cc1	2%	-7%	-26%	16%	1%	-14%
CCOC(=O)c1cccc(S(=O)(=O)N2CCOCC2)c1	7%	-17%	-3%	37%	-1%	1%
Cc1ccc(C(C)C)c(OCCCN(C)Cc2ccccc2)c1	10µM*	-4%	22µM*	?	?	?
S=C(NCCNc1c(Cl)c(Cl)c(Cl)c(Cl)c1Cl)Nc1ccccc1	nt	nt	nt	nt	13µM*	nt
CCOc1ccc(-n2c(-c3ccc(OC)cc3)cc3c2CC(C)(C)CC3=O)cc1	14µM*	nt	16µM*	-24%	-69%	13µM*
COc1ccc(CNCCNC(=O)c2nonc2N)cc1OC	4%[59 µM]	-10%	-4%	17%	0%	1%
CCCCC[C@@H]1C=C(C(=O)O)[C@H](c2ccc(C)cc2)N1S(=O)(=O)c1ccc(C)cc1	nt	-21%	89µM*	0%	?	nt
Cc1cc(=O)oc2cc(OCC(=O)Nc3nnc(C(C)C)s3)ccc12	45µM*	-14%	-15%	16%	19%	-9%
CCOC(=O)Cc1nnc(NC(=O)C(CC)Sc2nncn2C)s1 (configuration not stated)	9%[59 µM]	-5%	-14%	24%	-19%	?
CNC(=O)c1cc[nH]c1C1CCCN(C(=O)c2cc(C3CC3)[nH]n2)C1 (configuration not stated)	nt	nt	nt	nt	25%	nt
Cc1ccc(C([O-])=C(C(=S)NCc2ccccc2)[n+]2cccc(CO)c2)cc1[N+](=O)[O-]	nt	?	?	-16%	-14%	nt
Nc1cc2c(cc1O)CCCC2	nt	-14%	2.5µM*	?	?	-31%
Cc1cc(OC2CN(Cc3ccc(C(F)(F)F)cc3)C2)ccc1F	nt	nt	nt	nt	6%[176 µM]	nt
[O-][n+]1c2ccccc2c2n1CCN=C2c1ccc(Cl)cc1	10%[2.33 µM]	2%	-13%	41%	2%	-4%
Cc1ccccc1NC(=O)Cc1nc(COC(=O)c2ccccn2)cs1	50µM*	-5%	1%	20%	?	9%
c1ccc(CCNCCCOc2cccc3ccccc23)cc1	-5%[12.7 µM]	-14%	40µM*	-31%	?	-35%
Cc1cc(OCC(=O)NCC(O)c2ccccc2)c2c(C)cc(=O)oc2c1 (configuration not stated)	67%	-22%	-10%	-4%	31%	-3%
O=[N+]([O-])c1cc([N+](=O)[O-])c(Oc2ccc(Br)cc2Br)cc1NN1CCCCC1	16µM*	?	10µM*	?	-20%	?
COc1ccccc1/C=C1\SC(=S)N(CCC(=O)NNC(=O)c2ccccc2O)C1=O	nt	1%	-22%	6%	nt	-12%
CC1CCCC(C)N1C(=O)Cn1cc(/C=C2/C(=O)Nc3ccccc32)c2ccccc21 (configuration not stated)	10µM*	-8%	?	?	nt	?
NCCC(=O)N1c2ccccc2Sc2ccc(Cl)cc21	8%	-5%	-13%	35%	-12%	-23%
O=c1[nH]c(=O)c2nc(-c3ccc(Cl)cc3)cnc2[nH]1	?	-12%	-10%	?	?	-11%

Screening results (PubChem BioAssay)
